# Compound activity from PubChem.
# FBW7 activator: human FBW7 E3 ligase activation, primary screen | AlphaScreen FBW7–phospho-cyclin E peptide binding, activator screen | normalized activity (activation), % at 26.1 µM | 650,000 compounds, 0.13% hits; in the data active means normalized activity above about 1.9%;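 further: purified mutant Fbw7 with reduced substrate affinity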
# Target sequence (Q969H0 whole entry, looked up): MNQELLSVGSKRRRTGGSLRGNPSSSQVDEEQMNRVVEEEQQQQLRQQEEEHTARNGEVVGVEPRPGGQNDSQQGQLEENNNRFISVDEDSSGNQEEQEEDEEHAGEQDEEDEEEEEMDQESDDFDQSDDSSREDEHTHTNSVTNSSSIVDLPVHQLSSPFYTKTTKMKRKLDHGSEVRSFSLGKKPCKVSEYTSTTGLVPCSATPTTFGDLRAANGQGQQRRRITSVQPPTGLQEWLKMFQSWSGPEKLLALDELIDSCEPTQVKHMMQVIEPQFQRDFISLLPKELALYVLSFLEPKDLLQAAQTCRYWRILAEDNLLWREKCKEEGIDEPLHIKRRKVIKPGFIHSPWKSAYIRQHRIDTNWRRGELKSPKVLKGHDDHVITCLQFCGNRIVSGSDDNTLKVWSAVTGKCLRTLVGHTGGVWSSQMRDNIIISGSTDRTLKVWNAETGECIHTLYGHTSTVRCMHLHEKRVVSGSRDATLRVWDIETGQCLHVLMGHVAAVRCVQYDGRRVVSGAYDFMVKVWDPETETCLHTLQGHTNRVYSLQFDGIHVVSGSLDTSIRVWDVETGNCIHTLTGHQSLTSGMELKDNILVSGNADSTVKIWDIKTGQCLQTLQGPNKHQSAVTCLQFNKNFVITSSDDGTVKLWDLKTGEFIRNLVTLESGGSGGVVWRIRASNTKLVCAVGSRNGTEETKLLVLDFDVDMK
# TEAD-YAP block: TEAD-YAP interaction inhibition. AID 1259422. HEK-TIYL cells, TEAD-Gal4/YAP UAS-luciferase luminescence. 640,000 compounds, 1.4% hits. inhibition, % at 9.12 µM; in the data active means inhibition above about 32%;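 further: 0% = median of test compound wells and 100% = reference inhibitor wells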
# MITF inh: human MITF inhibition, primary screen | AID 1259374 | inhibition, % at 2.6 µM | 650,000 compounds, 0.91% hits | O75030 | AlphaScreen MITF homodimerization, bead proximity signal; in the data active means inhibition above about 50%;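 further: 0% = vehicle wells with protein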
# GPR151 ag: activators of human GPR151 | PathHunter beta-arrestin GPR151 cells, luminescence | activation, % at 11.2 µM | 650,000 compounds, 1% hits | AID 1508602 | Q8TDV0; in the data active means activation above about 4.9%;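 further: 0% = median of compound wells and 100% = cells with positive control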
# GPR151 confirm: human GPR151 activation, confirmation screen; activation, % at 11.2 µM; AID 1508609; shares compounds with GPR151 ag; GPR151 PathHunter beta-arrestin cells, luminescence, 90 min; % of EA-reagent control over plate median; 6,700 tested, under 10 active;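 active means mean percent activation across replicates above the confirmation screen cutoff of 4.91%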
# GPR119 ag: GPR119 activation, counter-screen for GPR151 activators. shares compounds with GPR151 ag. GPR119 PathHunter beta-arrestin cells, luminescence, 90 min; 0 = compound-well median, 100 = enzyme-acceptor control. activation, % at 11.2 µM. 6,700 compounds, 0.3% hits. AID 1508611;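 active means mean percent activation in the counterscreen above 29.09%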;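 further: counterscreen on off-target GPR119 to flag nonselective hits from the GPR151 activator screen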
# * hit, by the source's call; / = no result given; ! = not confirmed by another sample. Rows were chosen to be rich in hits. Some 3.4% of all compounds tested hit in one or more screens of this group.
SMILES,FBW7 activator,TEAD-YAP block,MITF inh,GPR151 ag,GPR151 confirm,GPR119 ag
O=C(O)CN1C(=O)c2cccc3c(Cl)cc(Cl)c1c23,0,0,-1,6.1*,0,2
CCc1ccc(-c2cc(C(=O)N3CCN(C/C=C/c4ccccc4)CC3)c3ccccc3n2)cc1,0,47*,2,5.3*,1,11
O=C(O)c1ccccc1Nc1nc(N2CCOCC2)nc(N2CCOCC2)n1,0,-41,-3,9.0*,-1,-13
O=C(Nc1nnc(COc2ccccc2)o1)c1cc(Br)ccc1Cl,0,3,12,4.9*,-2,-15
Cn1c(Nc2ncc(C(=O)NC3CC3)s2)nc2ccccc21,0,-8,13,-6,/,/
Cc1cccc(NC(=O)Nc2nnc(N3CCCCC3)s2)c1,0,-50,5,5.6*,0,-2
CC(C)(C)NC(=O)Cn1cc(S(=O)(=O)Cc2ccccc2)c2ccccc21,0,-11,1,8.3*,0,-3
CC(=O)c1oc2ccc3c(C)cc(=O)oc3c2c1C,0,2,3,0,/,/
COc1cccc(CN(CCN(C)C)C(=O)c2cn3ccccc3n2)c1,0,4,-6,0,/,/
COc1ccc(-c2noc(N3CCC(C(=O)O)CC3)n2)cc1,0,-2,-2,1,/,/
COc1ccccc1Cn1c(=S)[nH]c2cc(C(=O)N3CCC(C(N)=O)(N4CCCCC4)CC3)ccc2c1=O,0,11,7,5.8*,2,10
CCC(Nc1c([N+](=O)[O-])cc(C(F)(F)F)cc1[N+](=O)[O-])C(=O)O (centres undefined),0,4,-4,6.0*,0,7
O=C(CC1(c2ccccc2)CC(=O)N(CCc2ccccn2)C1=O)N1CCSCC1 (centres undefined),0,-5,-10,0,/,/
C=CCNC(=O)CN(c1ccccc1F)S(=O)(=O)c1ccc(C)cc1,0,-4,-5,6.6*,0,1
COc1ccc(-c2nnc(SCC(=O)Nc3ccc(N4CCOCC4)cc3)o2)cc1,0,17,0,6.1*,-1,-8
COc1ccc(N2C(=O)c3ccc(Oc4ccc(Nc5ncnc6sc7c(c56)CCCC7)cc4)cc3C2=O)cc1OC,0,9,10,1,/,/
O=c1[nH]c(=S)c2c(n1-c1ccccc1)CCC2,0,6,5,5.9*,1,9
O=[N+]([O-])c1cccc(/C=N/NC2=Nc3cccc4cccc2c34)c1,0,-35,15,-1,/,/
CC(C)c1ccc(C2OCC(CO)([N+](=O)[O-])CO2)cc1 (centres undefined),0,-16,-10,1,/,/
O=C(Nc1cccc(Oc2ccc(C(=O)O)c(C(=O)O)c2)c1)c1ccc([N+](=O)[O-])cc1,-1,6,14,0,/,/
COc1ccc(C(=O)N/N=C(\C)c2ccc(OC)c(Br)c2)cc1,0,-22,1,6.3*,-1,0
CCCCn1nnnc1SCC(=O)NNC(=O)c1ccco1,0,12,13,5.9*,1,4
Cn1cccc1C(=O)NC(=O)CSc1cccc[n+]1[O-],0,-3,-1,4.9*,1,7
CC1CCCN(C(=O)Cn2c(=O)oc3cc(S(=O)(=O)N4CCCCCC4)ccc32)C1 (centres undefined),0,-7,1,0,/,/
CCOC(=O)c1sc2nccc3c2c1N=CN3c1ccccc1,0,-13,11,5.3*,0,0
SMILES,FBW7 activator,TEAD-YAP block,MITF inh,GPR151 ag,GPR151 confirm,GPR119 ag
COc1cc2cc3c(N)c(C(=O)NCc4ccccc4)sc3nc2cc1OC,0,3,-12,1,/,/
COc1cc(CN2CCN(C(=O)c3ccc([N+](=O)[O-])cc3)CC2)c([N+](=O)[O-])cc1OC,0,2,49,0,/,/
CC(C)(C)NC(=O)Cn1cc(S(=O)(=O)Cc2ccc(F)cc2)c2ccccc21,0,5,12,5.3*,1,4
COc1cc(NC(=O)Nc2nnc(N3CCCCC3)s2)cc(OC)c1,0,-2,-4,5.3*,-1,-14
Cc1c(Cl)cccc1N(CC(=O)N1CCCCC1)S(C)(=O)=O,0,5,5,1,/,/
COc1ccc(CCN2C(=O)CCC2CCNCc2cccc(C(F)(F)F)c2)cc1 (centres undefined),0,8,8,12*,0,9
CC(=O)c1c(C)[nH]c(C(=O)OCC(=O)Nc2ccc(C)cc2[N+](=O)[O-])c1C,0,5,-8,1,/,/
COCCCNC(=S)N1CCCC(c2nc3ccc(C)cc3[nH]2)C1 (centres undefined),0,-22,-10,5.2*,0,-2
CC(C)c1ccc(NC(=O)C2C3C=CC4(O3)C2C(=O)N(CC2CCCO2)C4C(=O)NC2CCCCC2)cc1 (centres undefined),0,-18,12,1,/,/
COc1ccc(OC)c(NC(=O)c2ccc(C)c(Br)c2)c1,0,-21,2,7.9*,0,-10
Cc1ccc2c(c1)C(=C(C#N)C#N)C=C(c1cccs1)O2,0,-9,1,5.3*,0,10
COc1cc2nc(NCc3ccc4c(c3)OCO4)nc(Nc3ccc(N4CCOCC4)cc3)c2cc1OC,-1,2,16,-2,/,/
Cc1c(C(=O)NCCN(C)C)cccc1[N+](=O)[O-],0,12,-19,-1,/,/
COc1cc(S(=O)(=O)N2CCOCC2)ccc1NC(=O)CSCCO,0,-5,-9,2,/,/
Nc1cc(=O)[nH]c(SCC(=O)Nc2ccc(F)c(F)c2F)n1,0,-3,-11,0,/,/
Cc1ccc(-c2nnc(SCC(=O)Nc3ccccc3N3CCOCC3)o2)cc1,0,-6,12,5.1*,0,2
O=C(Nc1cc(C(F)(F)F)ccc1Cl)C1C2CC3OC(=O)C1C3C2 (centres undefined),0,-1,4,-2,/,/
CCc1cccc(NC(=O)/C=C/C(=O)O)c1,0,-1,-5,5.2*,0,-5
CCn1c(COc2cccc(C)c2)nnc1SCC(=O)Nc1cccc(C(=O)O)c1,0,0,4,6.3*,0,3
C=CCNC(=O)c1cccc([N+](=O)[O-])c1C,0,-5,13,-2,/,/
CCCCN(CC)C(=O)c1ccc([N+](=O)[O-])cc1Cl,0,4,-18,7.7*,0,-5
Cc1ccc2c(c1)cc(CN(Cc1ccco1)S(=O)(=O)c1ccccc1)c1nnnn12,0,-11,-12,6.7*,0,5
